Compound activity as filed in PubChem.
In the library only some 1.3% were active in any assay of this set; here they are far more common.
EPAC1 antag = qHTS for Antagonist of cAMP-regulated guanine nucleotide exchange factor 3 (EPAC1): primary screen | Rap guanine nucleotide exchange factor 3 (Homo sapiens), O95398 | EPAC1 GEF assay, Rap1b-BODIPY-GDP exchange fluorescence | Potency, µM (doses to about 115 µM), for inactives: top-dose activity change, negative = inhibition, hits mostly inhibitors | actives 0.14% (n = 360,000) | AID 720709, 2013;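 note: plate controls were vehicle for no effect and positive control for full effect; nearly all actives have a fitted effect of over 50% in size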
ALOX12 inh = Primary qHTS assay for inhibitors of human arachidonate 12S-lipoxygenase (ALOX12): Round 2; purified 12hLO, xylenol orange hydroperoxide absorbance; Potency, µM (doses to about 108 µM), without a hit: top-dose activity change, negative = inhibition, usual class: inhibitors; actives 1.1% (n = 580,000); AID 1671190, 2021; note: % is set by controls: 0 for no effect and ±100 for the full control effect
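Purified human 12hLO at 150 nM in 25 mM Hepes, 0.01% Triton X-100, pH 7.0, preincubated 15 min at room temperature with compound. Reaction started with 40 uM arachidonic acid, 30 min at room temperature. Hydroperoxide measured by Fe-xylenol orange, 573/405 nm absorbance ratio.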
EPAC1 agonist = qHTS for Agonist of cAMP-regulated guanine nucleotide exchange factor 3 (EPAC1): primary screen. Rap guanine nucleotide exchange factor 3 (Homo sapiens), O95398. Potency, µM (top dose mostly 154 µM), inactives show at the highest dose activation, hits mostly activators. EPAC1 agonist qHTS, biochemical assay; response scale: 100% = response to 6.5 mM cAMP. actives 0.073% (n = 360,000). AID 720707, 2013; note: nearly all actives have a fitted effect of over 60% in size
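Nucleotide exchange assay: 100 nM EPAC1 with 250 nM Rap1B loaded with BODIPY-GDP and 50 uM GDP, room temperature. Fluorescence (480/540 nm) read every 5 min for 30 min; signal change normalized to 6.5 mM cAMP as full agonist.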
EPAC2 ag = qHTS for Agonist of cAMP-regulated guanine nucleotide exchange factor 4 (EPAC2): primary screen; AID 720711, 2013; actives 0.079% (n = 360,000); Rap guanine nucleotide exchange factor 4 (Homo sapiens), Q8WZA2; Potency, µM (highest dose often 154 µM), for inactives: top-dose activation, actives largely listed as activators; EPAC2 activation, biochemical qHTS; response scale: 100% = 6.5 mM cAMP response; note: nearly all actives have a fitted effect of over 50% in size
Target sequence (Q8WZA2 whole entry, looked up): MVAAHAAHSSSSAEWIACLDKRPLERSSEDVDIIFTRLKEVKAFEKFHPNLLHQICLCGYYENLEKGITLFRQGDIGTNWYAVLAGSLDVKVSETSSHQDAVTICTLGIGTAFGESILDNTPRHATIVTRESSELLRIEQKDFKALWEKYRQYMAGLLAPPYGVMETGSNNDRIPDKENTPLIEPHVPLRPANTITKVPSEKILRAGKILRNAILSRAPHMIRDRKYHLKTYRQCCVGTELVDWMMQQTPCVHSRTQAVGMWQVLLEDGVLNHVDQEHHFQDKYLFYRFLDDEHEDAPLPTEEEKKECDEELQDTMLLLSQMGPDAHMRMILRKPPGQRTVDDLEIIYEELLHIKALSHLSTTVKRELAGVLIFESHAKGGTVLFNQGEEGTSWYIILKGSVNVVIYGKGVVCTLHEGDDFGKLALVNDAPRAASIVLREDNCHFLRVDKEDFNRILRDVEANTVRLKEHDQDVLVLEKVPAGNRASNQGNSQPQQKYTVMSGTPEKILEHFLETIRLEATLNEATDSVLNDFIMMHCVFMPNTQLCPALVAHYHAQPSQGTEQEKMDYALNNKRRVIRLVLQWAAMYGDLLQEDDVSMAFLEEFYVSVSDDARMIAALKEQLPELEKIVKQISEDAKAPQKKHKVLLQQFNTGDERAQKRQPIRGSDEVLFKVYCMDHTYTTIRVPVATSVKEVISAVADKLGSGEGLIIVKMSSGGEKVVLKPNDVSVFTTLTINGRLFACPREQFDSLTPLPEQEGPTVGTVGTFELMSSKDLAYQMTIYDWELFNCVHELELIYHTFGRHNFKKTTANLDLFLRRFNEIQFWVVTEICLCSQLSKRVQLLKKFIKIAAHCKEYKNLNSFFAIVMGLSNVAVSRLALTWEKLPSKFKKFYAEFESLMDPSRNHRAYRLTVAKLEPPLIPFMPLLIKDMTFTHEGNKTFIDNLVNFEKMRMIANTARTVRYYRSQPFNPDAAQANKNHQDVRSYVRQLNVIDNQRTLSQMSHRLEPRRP
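Each well held 100 nM EPAC2, 250 nM RAP1B-BODIPY-GDP and 50 uM GDP. Fluorescence, read at 5-min intervals to 30 min, was referenced to a 6.5 mM cAMP positive control.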
EPAC2 antagonist = qHTS for Antagonist of cAMP-regulated guanine nucleotide exchange factor 2 (EPAC2): primary screen | Rap guanine nucleotide exchange factor 4 (Homo sapiens), Q8WZA2 | EPAC2 GEF exchange of Rap1B-BODIPY-GDP, fluorescence | Potency, µM (series often up to 114 µM), without a hit: at the highest dose activity, negative = inhibition, usual class: inhibitors | actives 0.18% (n = 360,000) | AID 720708, 2013; note: % is set by controls: 0 for no effect and ±100 for the full control effect; nearly all actives have a fitted effect of over 45% in size
USP1-UAF1 inh = Inhibitors of USP1/UAF1: Primary Screen; AID 743255, 2014; Potency, µM (titrated, usually from 57.1 µM), for inactives: top-dose activity change, negative = inhibition, usual class: inhibitors; actives 0.23% (n = 390,000); recombinant USP1/UAF1, Ub-Rhodamine cleavage fluorescence; Ubiquitin carboxyl-terminal hydrolase 1 (Homo sapiens), O94782; note: % is set by controls: 0 for no effect and ±100 for the full control effect; nearly all actives have a fitted effect of over 60% in size
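USP1/UAF1 complex (1 nM) preincubated 15 min at room temperature with compound, then Ub-Rho substrate (150 nM final) added. Kinetic fluorescence at 480/540 nm over 6 reads at 60 s intervals; 50 mM HEPES pH 7.8, 0.5 mM EDTA, 0.1 mg/ml BSA, 1 mM TCEP, 0.01% Tween-20.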
* = called active by the depositor; u = inconclusive; x = no result given; ! = a repeat was not active; [ ] = remark or other dose. Calls come from the whole dose curve; as a rule, active = well fitted curve in the direction sought with a large enough effect; inconclusive = small, poorly fitted or top-dose-only effect, or another doubt; inactive = no such curve, though single readings can be large; an effect the other way counts as inactive or inconclusive. Potency is the fitted concentration of half-maximal effect.

SMILES | EPAC1 antag | ALOX12 inh | EPAC1 agonist | EPAC2 ag | EPAC2 antagonist | USP1-UAF1 inh
Cc1ccc(Nc2nc(-c3c(C)nc4ccccn34)cs2)cc1 | 4% | u | -4% | 1% | 10% | -12%
COc1cccc(OC)c1C(=O)Nc1ccc(-c2nc3ccccc3o2)cc1 | x | 40µM* | x | x | x | x
CC(C)(C)c1cc(C(F)(F)F)c(C#N)c(=O)[nH]1 | 4% | u | -1% | 9% | -3% | -5%
Cc1ccc2nc(N3C(=O)C(O)=C(C(=O)c4ccc(C)o4)C3c3cccc(O)c3)sc2c1 (centres undefined) | 50µM* | 13µM*! | -13% | -7% | 7% | -19%
CCC/C=N/NC(=O)CCCC(=O)N/N=C/CCC | x | 3% | x | x | x | x
COc1ccc(S(=O)(=O)N(C(=O)c2ccco2)c2cc3sc(=O)oc3c3ccccc23)cc1 | u | u | 9% | 19% | -9% | -11%
NC(=O)NC(=O)COC(=O)c1cc(-c2ccco2)nc2ccccc12 | x | 14µM* | x | x | x | x
O=C(COc1ccc(F)cc1)Nc1nccs1 | -8% | -11% | -1% | 35µM* | 182% | -11%
NC(=S)NNc1ccnc2cc(Cl)ccc12 | 3% | 5.6µM* | -2% | 8% | 2% | -10%
COc1cc(C(=O)OCC(=O)NC2CCC(C)CC2)cc(Cl)c1OC (centres undefined) | x | 14% | x | x | x | x
Cc1[nH]n(-c2ccccc2)c(=O)c1/C=N/Nc1nncc(-c2ccccc2)n1 | -4% | 16µM* | 0% | 4% | 2% | -11%
O=C(N[C@@H]1CN(Cc2cc(F)cc(F)c2)C[C@H]1CO)c1ccccc1 | x | 9% | x | x | x | x
CCOC(=O)NNc1ccc2nonc2c1[N+](=O)[O-] | u | x | -6% | 12% | u | 25µM*
CC(=O)Nc1ccc(-c2nccc3[nH]nc(-c4cccc(C(F)(F)F)c4)c23)cc1 | x | -8% | x | x | x | x
CC(=O)[C@]1(O)Cc2c(O)c3c(c(O)c2[C@@H](O[C@H]2C[C@H](N)[C@@H](O)[C@H](C)O2)C1)C(=O)c1ccccc1C3=O | x | -2%[57.4 µM] | x | x | x | x
COc1ccc(CN(C)S(=O)(=O)c2c(C)noc2C)cc1OC | 11% | 442% | 3% | 0% | -6% | -2%
Cc1ccccc1NC(NC(=O)C(C)C)C(Cl)(Cl)Cl (centres undefined) | x | 2% | x | x | x | x
Nc1cc(=O)[nH]c(SCC(=O)N2N=C(c3ccc(Cl)cc3)CC2c2ccco2)n1 (centres undefined) | -1% | 40µM* | -6% | 6% | 1% | -15%
COc1ccc(NC(=O)CCC(=O)c2cccs2)cc1Cl | 16% | 99% | -8% | -6% | 1% | -22%
CCOC(=O)C(=NC(C)CC)NNc1cccc(C(F)(F)F)c1 (centres undefined) | -18% | u | -17% | -8% | -4% | -26%
CC(=O)Nc1cccc(C(C)NCc2csc(C)n2)c1 (centres undefined) | x | 2µM* | x | x | x | x
Cc1cccc(C)c1NC(=O)C(c1ccc(C#N)cc1)n1c(=O)c(-c2ccco2)nc2ccccc21 (centres undefined) | -19% | 11µM* | 2% | -4% | -3% | x
CC(C)(Cc1ccc(O)cc1)NC(=O)CC(=O)N/N=C/c1ccc(Cl)cc1 | 0% | 8.9µM* | 2% | -2% | 4% | -16%
COc1cccc(Nc2nc(-c3ccc(CNC(C)=O)cc3)cs2)c1 | x | 16µM* | x | x | x | x
COc1ccc(Cn2c(CO)cnc2SCC(=O)Nc2ccc(F)cc2F)cc1 | x | 14% | x | x | x | x
SMILES | EPAC1 antag | ALOX12 inh | EPAC1 agonist | EPAC2 ag | EPAC2 antagonist | USP1-UAF1 inh
Cc1ccc(NC(=O)CCc2nc3cc(Cl)ccc3n(Cc3ccccc3)c2=O)cc1 | x | -8% | x | x | x | x
COc1ccc(S(=O)(=O)N2CCN(Cc3cc(OC)c(O)c(OC)c3)CC2)cc1 | 2% | 0.56µM* | 6% | 11% | 18% | -9%
COc1ccc(-c2cc(C(=O)NNC(=S)NC(=O)c3c(-c4ccccc4)noc3C)[nH]n2)cc1 | -6% | 11µM* | -17% | -8% | 10% | -25%
CCC(=O)Nc1ccc2c(c1)nc(Cn1cccn1)n2CC(C)C | x | -8% | x | x | x | x
Cc1ccc(SCCN2CCN(C)CC2)cc1 | -11% | 40µM* | 4% | 1% | 5% | 2%
Cc1nn2c(c1-c1ccccc1C(C)C)N(Cc1cccc(C(=O)O)c1)CCC2 | x | 0%[176 µM] | x | x | x | x
O=C(Nc1cnc(-c2cccc(Cl)c2)nc1)c1ccccc1F | x | 51% | x | x | x | x
CCc1ccc(Nc2n[n+](-c3ccccc3)c(-c3ccc(OCc4ccccc4)cc3)s2)cc1 | 8% | 22µM* | -7% | -4% | -3% | -31%
CC(Sc1cccc2cccnc12)C(=O)NC(=O)NC(C)(C)C (centres undefined) | x | 13µM* | x | x | x | x
CCn1c(=O)c(C(=O)Nc2ccccc2S(N)(=O)=O)c(O)c2ccccc21 | 56µM* | 27% | 11% | 20% | -4% | 0%
CC1(C)CC(N2CCCC2)=CC(=[N+]2CCCCC2)C1 | 5% | 40µM* | 0% | 4% | -6% | -20%
O=C(Nc1cccc(C(F)(F)F)c1)c1ccc(C2Nc3ccccc3S(=O)(=O)N2)cc1 (centres undefined) | x | -26% | x | x | x | x
CCOc1ccc(C2C(C#N)=C(N)SC(N)=C2C#N)cc1OCC | 29% | u | 18% | 5% | 12% | 32µM*
CN(C)c1ncnc2scc(-c3ccc(F)cc3)c12 | x | 10% | x | x | x | x
CN(C)c1nccnc1OC1CCN(C(=O)c2ccoc2)C1 (centres undefined) | x | 43% | x | x | x | x
Cc1ccc(NC(=O)CSc2nc(O)cc(=O)n2C)cc1 | -14% | 0%[57.4 µM] | 8% | -12% | 0% | -5%
O=C(O)CCCN1C(=O)/C(=C/C=C/c2ccco2)SC1=S | -13% | u | 18% | 15% | 3% | -8%
CC(O)c1ccc(-c2ccc(CNCc3cccs3)o2)cc1 (centres undefined) | x | 8% | x | x | x | x
O=c1cc(O)c2sc3nc(-c4cccs4)cc(-c4cccs4)c3c2[nH]1 | x | 10µM* | x | x | x | x
CC(=O)Oc1cc2c(cc1Cl)C(c1cccs1)CC1(CC(C)(C)NC(=S)N1)O2 (centres undefined) | -6% | 32µM* | 2% | -3% | -1% | -12%
